Screens as filed in PubChem.
Only some compounds are listed: those with a hit (about 9.5% of all), similar ones and a draw of the others.
ALDH1A1 block – qHTS Assay for Inhibitors of Aldehyde Dehydrogenase 1 (ALDH1A1) | 7.3% of 220,000 active | Purified ALDH1A1, NADH fluorescence, propionaldehyde substrate | Aldehyde dehydrogenase 1A1 (Homo sapiens), P00352 | Potency, µM (highest dose often 75.3 µM), without a hit: at the top dose activity, negative = inhibition, hits mostly inhibitors; active = well fitted inhibition curve with a large enough effect, not every such curve was filed as active; inconclusive = small, poorly fitted or top-dose-only effect, or another doubt; inactive = no such curve, though single readings can be large or run the other way;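 note: plate controls were no enzyme wells and a reference inhibitor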
Tau FP inhib – qHTS for Inhibitors of Tau Fibril Formation, Fluorescence Polarization | 0.39% of 280,000 active | Microtubule-associated protein tau (Homo sapiens), P10636 | Potency, µM (highest dose often 57.7 µM), without a hit: top-dose activity, negative = inhibition, most hits filed as inhibitors | K18 P301L tau heparin fibrillization, Alexa594 FP, 6 h; note: nearly all actives have a fitted effect of over 55% in size
Target sequence (P10636 561-689 P618L limits assumed): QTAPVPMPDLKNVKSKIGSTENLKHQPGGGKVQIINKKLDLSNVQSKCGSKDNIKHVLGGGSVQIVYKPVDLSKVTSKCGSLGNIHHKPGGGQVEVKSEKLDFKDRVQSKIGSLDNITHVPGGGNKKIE
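Recombinant K18 P301L […], labeled with Alexa 594 at 0.24 uM over 15 uM unlabeled; heparin inducer 20 uM final; 37 C, 6 hr; FP endpoint.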
Tau fluor counter – Counterscreen qHTS for Inhibitors of Tau Fibril Formation, Fluorescence Polarization. tau K18 P301L Alexa594 fluorescence, heparin fibrillization. Potency, µM (doses to about 57.7 µM), inactives show top-dose activity change, negative = decrease. 0.93% of 280,000 active. AID 1463, 2008; note: nearly all actives have a fitted effect of over 55% in size
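Human tau K18 P301L (15 uM unlabeled, 0.24 uM Alexa 594-labeled) in 100 mM sodium acetate pH 7 with 20 uM heparin, 6 hr at 37 C. ThT 30 uM added, 1 hr ambient; Alexa 594 FP and total fluorescence read at 555/632 nm.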
HPGD inh – qHTS Assay for Inhibitors of HPGD (15-Hydroxyprostaglandin Dehydrogenase). purified HPGD, NADH fluorescence kinetic, PGE2 substrate. Potency, µM, for the others: at the top dose activity change, negative = inhibition, most hits filed as inhibitors. 4.3% of 150,000 active. AID 894, 2007; active = well fitted inhibition curve with a large enough effect, not every such curve was filed as active; inconclusive = small, poorly fitted or top-dose-only effect, or another doubt; inactive = no such curve, though single readings can be large or run the other way
Target sequence (P15428 whole entry, looked up): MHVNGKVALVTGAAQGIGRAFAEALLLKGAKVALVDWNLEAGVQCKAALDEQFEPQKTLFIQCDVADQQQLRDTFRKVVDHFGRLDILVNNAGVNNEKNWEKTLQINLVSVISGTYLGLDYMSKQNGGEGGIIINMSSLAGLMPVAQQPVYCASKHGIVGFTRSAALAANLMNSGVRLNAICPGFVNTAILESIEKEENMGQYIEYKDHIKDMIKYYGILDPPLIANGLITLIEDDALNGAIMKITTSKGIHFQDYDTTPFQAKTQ
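20 nM HPGD preincubated 15 min at room temperature with compound in 50 mM Tris-HCl pH 8, 0.01% Tween 20. Started with 1 mM NAD+ and 30 uM prostaglandin E2; NADH fluorescence (360/450 nm) read 5 times over 30-s intervals, last minus first.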
Tau ThT inhib – qHTS for Inhibitors of Tau Fibril Formation, Thioflavin T Binding; Microtubule-associated protein tau (Homo sapiens), P10636; recombinant tau K18 P301L, heparin-induced fibrillization, ThT fluorescence; Potency, µM (titrated, usually from 57.4 µM), without a hit: at the top dose activity, negative = inhibition, hits mostly inhibitors; 2.1% of 270,000 active; note: nearly all actives have a fitted effect of over 55% in size
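Using a mix of unlabeled (15 uM) and Alexa 594-labeled (0.24 uM) tau K18 P301L, heparin-triggered fibrillization over 6 hr at 37 C was scored by ThT fluorescence.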
NPSR antagonist – qHTS Assay for Antagonists of the Neuropeptide S Receptor: cAMP Signal Transduction; Q6W5P4; Potency, µM (highest dose often 38.3 µM), for inactives: at the highest dose activity change, negative = inhibition, actives largely listed as inhibitors; 1% of 220,000 active; AID 1461, 2008; CHO-NPSR cells, cAMP TR-FRET, antagonist mode; note: nearly all actives have a fitted effect of over 50% in size
* hit, by the source's call; ? = inconclusive; / = no result given; [ ] = remark or other dose. Unless noted, calls come from the whole dose curve; as a rule, active = well fitted curve in the direction sought with a large enough effect; inconclusive = small, poorly fitted or top-dose-only effect, or another doubt; inactive = no such curve, though single readings can be large; an effect the other way counts as inactive or inconclusive. Unless noted, % is set by controls: 0 for no effect and ±100 for the full control effect; potency is the fitted concentration of half-maximal effect.

SMILES	ALDH1A1 block	Tau FP inhib	Tau fluor counter	HPGD inh	Tau ThT inhib	NPSR antagonist
NC1C(O)OC(CO)[C@@H](O)[C@@H]1O[C@H]1O[C@@H](C(=O)O)C(O)C(O)C1O (stereo not given in full)	4.3%	-3.1%	-6.5%	-4.2%	-7.9%	/
Cc1nc2c(C(=O)NCCc3ccc(Cl)cc3)c[nH]n2c(=O)c1Cc1ccc(Cl)cc1	/	-11.8%	?	/	28.2µM*	/
Cn1cc(SCC(=O)NCC2CCCO2)c2ccccc21 (stereo not given)	1.7%	0.7%	2.0%	28.2µM*	3.5%	-9.2%[46.1 µM]
COc1ccc(O)c(/C=N/Nc2nc(Nc3ccccc3)nc(-n3nc(C)cc3C)n2)c1	7.0%	?	?	-14.1%	?	1.26µM*
CNC(=O)C1=C(C)NC(=S)NC1c1cccs1 (stereo not given)	-2.3%	-1.6%	-5.6%	/	-9.4%	20.9%
Cc1ccc([N+](=O)[O-])c(OCCN2CCC(Cc3ccccc3)CC2)c1	31.6µM*	3.4%	-18.0%	/	?	-28.8%
COc1ccc(CC(NC(C)=O)C(=O)NC2CCN(c3nnnn3-c3ccccc3)CC2)cc1OC (stereo not given)	10µM*	0.6%	3.2%	/	-1.2%	-26.7%
C(=Nc1cccc2c(N=Cc3ccco3)cccc12)c1ccco1	?	-9.1%	?	/	?	-11.7%
COc1ccc(C(CC(=O)NCc2ccccc2)N2Cc3ccccc3C2=O)cc1 (stereo not given)	/	7.4%	-4.9%	/	7.8%	/
CCCNC(=O)CCCCn1c(=S)[nH]c2c([nH]c3ccc(OC)cc32)c1=O	0.3%	-8.5%	0.5%	/	-1.7%	3.6%
Cc1cc(C)c2nc(SCC(=O)NCCN3C(=O)CSC3=O)cc(C)c2c1	27.1%	2.9%	-5.2%	/	-9.9%	-8.7%[46.1 µM]
CCCCOc1cccc(NC(=O)c2cccc(C(=O)Nc3cccc(OCCCC)c3)c2)c1	/	-13.0%	-1.0%	/	5.4%	/
COC(=O)NC(c1ccc(Cl)cc1)C(C(C)=O)C(=O)OC (stereo not given)	13.0%[13.5 µM]	3.8%[11.6 µM]	-12.4%[11.6 µM]	/	-10.9%[11.5 µM]	/
CCOP(=O)(OCC)C(NC(=O)c1cc([N+](=O)[O-])cc([N+](=O)[O-])c1)C(F)(F)F (stereo not given)	?	?	?	/	25.1µM*	10.1%
CCOC(=O)C1CCCN(CC(O)COc2cccc(C)c2)C1 (stereo not given)	7.1%	-3.2%	3.6%	25.1µM*	3.9%	5.7%
O=C(O)c1ccc(NC(=S)NC(=O)c2cccc(COc3ccccc3)c2)cc1	3.55µM*	11.6%	-6.0%	/	?	51.9%
O=[N+]([O-])c1ccccc1/C=C/C=N/n1c(-c2ccccc2F)n[nH]c1=S	/	-3.9%	?	/	?	-26.1%
O=C(NCc1ccco1)c1ccc(S(=O)(=O)N2CCCCC2)cc1	-7.8%	-10.6%[2.34 µM]	3.1%[2.34 µM]	/	-10.8%	-13.3%
COC(=O)c1sc(N2C(=O)c3oc4ccc(C)cc4c(=O)c3C2c2ccc(O)c(OC)c2)nc1C (stereo not given)	/	3.4%	?	/	?	/
O=C(Nc1ccc(Cl)cc1)Nc1nc(-c2ccccc2O)cs1	/	?	3.55µM*[quencher]	/	4.0%	-25.0%
NC(=O)Cc1nc(-c2ccc(Br)cc2)cs1	9.9%	8.9%	14.6%	-10.7%	5.2%	26.1%
COc1ccc(COc2ccccc2C(=O)NCc2ccccc2)cc1F	?	0.0%	-11.7%	15.8µM*	-2.3%	-30.7%
COc1ccc(Cl)cc1NC(=O)CCN1C(=O)c2ccccc2Sc2ncccc21	/	-2.8%	-9.4%	/	-0.7%	/
N#Cc1cccc(NC(=O)N2CC[C@@]3(CCCN(C(=O)c4ccco4)C3)C2)c1	?	/	/	-1.3%	/	/
O=C(c1cnn(C(=O)c2cccc(S(=O)(=O)N3CCOCC3)c2)c1)c1ccccc1O	3.55µM*	10.1%	9.5%	/	-4.8%	6.9%
